CCHFV vOTU inh – CCHFV vOTU protease inhibition; Pep-AMC fluorescence; inhibition, % at 11.5 µM; 0.55% of 370,000 active; in the data active = inhibition above about 30%; also: 0% = vehicle wells with enzyme and 100% = no enzyme wells
PrPC TRFRET – cell surface PrPC inhibition, primary TR-FRET screen. P04156. TR-FRET read-out. inhibition, % at 13.8 µM. 0.43% of 370,000 active. AID 720596; in the data active = inhibition above about 24%; also: 0% = median of the test wells and 100% = reference compound wells
BH1578 lux ind – induces V. cholerae light production without autoinducers; AID 588436; 0.16% of 350,000 active; V. cholerae BH1578 lux reporter, luminescence, 6 h; activation, % at 18.7 µM; in the data active = activation mostly above about 9.7%, no sharp cut-off
Y pestis TopoI – blocks Yersinia pestis topoisomerase I activity; Y. pestis Topo-I cleavage product accumulation, plate reader; activity, % at 10 µM; 0.064% of 360,000 active; AID 504884; in the data active = activity above about 50%, passing the limit was not always enough
MazEF act – increases E. coli MazEF RNase cleavage of RNA. 0.32% of 350,000 active. activation, % at 20 µM. P0AE70. FAM/BHQ RNA-DNA oligo cleavage fluorescence, 5 h; in the data active = activation above about 50%
Target sequence (P0AE70 whole entry, looked up): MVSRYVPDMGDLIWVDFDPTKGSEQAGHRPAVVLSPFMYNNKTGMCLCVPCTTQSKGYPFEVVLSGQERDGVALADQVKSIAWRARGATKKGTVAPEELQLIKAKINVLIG
DUSP3 inh – blocks human VHR1 dual specificity phosphatase; 0.52% of 290,000 active; inhibition, % at 13.3 µM; AID 1654; P51452; recombinant VHR phosphatase, pNPP absorbance; in the data active = inhibition above about 50%
Target sequence (P51452 whole entry, looked up): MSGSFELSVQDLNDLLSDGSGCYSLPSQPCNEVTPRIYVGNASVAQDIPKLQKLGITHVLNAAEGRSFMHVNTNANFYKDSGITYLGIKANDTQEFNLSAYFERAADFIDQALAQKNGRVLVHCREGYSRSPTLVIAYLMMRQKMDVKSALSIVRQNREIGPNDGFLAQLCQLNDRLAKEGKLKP
* = called active by the depositor; i = inactive; . = no result shown; + = active, no number. The list is not random: actives were taken first. Their share in the collection is about 1.8%.

SMILES | CCHFV vOTU inh | PrPC TRFRET | BH1578 lux ind | Y pestis TopoI | MazEF act | DUSP3 inh
COc1cc(OC)c(NC(=S)Nc2cc(Cl)cc(Cl)c2)cc1Cl | 0.2 | 2.0 | -0.3 | -23.1 | 59.7* | -11.3
COc1cccc(NC(=O)C2CCCN2C(=O)Nc2ccc(Cl)cc2)c1 (centres undefined) | -3.9 | -2.6 | . | . | . | .
COc1cccc(OCC(=O)Nc2cc(NC(=O)COc3cccc(OC)c3)cc(C(=O)O)c2)c1 | 5.9 | 4.5 | 41.9* | 9.4 | 4.5 | 17.9
O=C(O)c1ccccc1NC(=S)NC(=O)c1sc2ccccc2c1Cl | -3.8 | 26.1* | -0.2 | -12.6 | 3.1 | -2.9
CC(C)CN1C(=O)C[C@@]2(C(=O)N(C)c3ccc(NS(=O)(=O)c4ccc(F)cc4)cc32)C1c1ccccc1 (some centres undefined) | 6.1 | -2.5 | . | . | . | .
COc1ccc(/C=C2\SC(=S)N(CCC(=O)Nc3ccc(C(=O)O)cc3)C2=O)cc1OC | . | . | -8.3 | -0.6 | -37.4 | 56.9*
Cc1ccc(C)c2nc(SCC(=O)NCc3cccs3)c(C#N)cc12 | 9.3 | -7.7 | -0.4 | 3.0 | -10.9 | 52.7*
COc1ccccc1NC(=O)C(C)OC(=O)C1CC(=O)N(Cc2ccco2)C1 (centres undefined) | -7.4 | 3.1 | -0.5 | -2.6 | -14.3 | .
COc1cc(C(=O)NC2CCCCN(Cc3cccc(Cl)c3)C2=O)cc(OC)c1OC (centres undefined) | -6.0 | 2.1 | . | . | . | .
CCOC(=O)c1ccc(N=Cc2nc(-c3ccccc3)oc2OC(C)=O)cc1 | 0.3 | 10.1 | -8.8 | 17.5 | -8.8 | 17.5
Cc1c(C(=O)N(Cc2ccc(N(C)C)cc2)CC2CCCO2)oc2ccccc12 (centres undefined) | 20.2 | 14.7 | -0.5 | 36.6 | -4.7 | 9.2
CCn1c(CNC(=O)c2cccc(C)c2)nnc1SCC(=O)NC1=NCCS1 | 5.1 | 4.3 | -1.2 | 0.3 | 3.5 | 52.0*
Cc1cc(C)cc(N(CC(=O)NC2CCC(C)CC2)S(=O)(=O)c2ccc(Cl)s2)c1 (centres undefined) | -0.9 | -5.7 | . | . | . | .
O=C(Nc1ccccc1F)O[C@@H]1CC[C@@]23CCCN2C(=O)CCC[C@H]3C1 | . | 4.6 | . | . | . | .
Cc1ccc(C(=O)NCCC(=O)NCc2ccco2)cc1 | 4.1 | 1.7 | 0.5 | 4.0 | 8.4 | 53.5*
O=C(NC(NCc1cccnc1)C(Cl)(Cl)Cl)c1cccc2ccccc12 (centres undefined) | 13.2 | 7.8 | -0.2 | 0.9 | 1.7 | 53.8*
Cc1ccc(NC(=O)/C(C#N)=C(\N)C(Cl)(Cl)Cl)nc1 | . | . | -0.5 | 4.4 | 164.8* | 13.1
Cc1cc2oc(=O)cc(CN(C)Cc3ccccc3)c2cc1C(C)C | -1.8 | 3.2 | i | 64.5* | -8.5 | .
CCCCCCCN1C2=NCCCN2c2ccccc21 | 6.0 | 11.0 | i | 4.7 | 925.7* | 18.6
CC(=O)OC(C)(C)/C=C/C(=O)[C@](C)(O)[C@H]1[C@H](O)C[C@@]2(C)[C@@H]3CC=C4[C@H](C[C@H](O)C(=O)C4(C)C)[C@]3(C)C(=O)C[C@]12C | . | . | -2.9 | 8.9 | 3.9 | 0.9
COc1ccc(CC(=O)NCc2ccc3c(c2)cc(C)n3C)cc1 | 4.8 | -1.1 | i | -2.4 | -28.8 | 19.0
COc1ccc(C(=O)NC(C)c2nnc(SCC(=O)NC3CCCC3)n2C)cc1 (centres undefined) | -1.6 | 4.5 | -0.3 | 5.6 | 5.7 | 52.9*
CC(=O)Nc1ccc(C(=O)CSc2cc(C)c3cccc(C)c3n2)cc1 | 0.6 | 2.4 | -0.2 | 24.0 | 77.7* | 14.1
CC(C)(C)OC(=O)C[C@H]1C/C=C\C[C@H](CC(=O)N[C@H](CO)Cc2ccccc2)C(=O)N2CCC[C@H]2COC1=O | 9.2 | -0.3 | -3.1 | 16.3 | 8.2 | .
O=C1CN(/N=C/c2ccc([N+](=O)[O-])o2)C(=O)N1 | 28.9 | -50.5 | -0.3 | 2.0 | 5.0 | -3.0
SMILES | CCHFV vOTU inh | PrPC TRFRET | BH1578 lux ind | Y pestis TopoI | MazEF act | DUSP3 inh
COc1ccc(OC)c(-c2c3cc(O)c(=O)cc-3oc3cc(O)c(O)cc23)c1 | . | . | -0.2 | -5.8 | + | 8.2
O=C(C1=NN[C@@H]2C(=O)N(c3cccc(F)c3)C(=O)[C@H]12)c1ccc2ccccc2n1 | -5.0 | -11.9 | i | -2.2 | 72.9* | 32.7
Cc1cc(NC(=O)CSc2nc3ccccc3cc2C#N)no1 | 10.1 | -6.1 | -0.6 | 5.3 | 54.9* | 21.1
COc1ccc(N2C(=O)C3C4C=CC(C5CC45)C3C2=O)c([N+](=O)[O-])c1 (centres undefined) | 9.3 | -6.8 | 16.7* | -4.7 | 0.7 | 14.7
COc1ccccc1C1c2ccc3ccccc3c2Oc2ncn(CCN(C)C)c(=N)c21 (centres undefined) | 6.8 | -10.7 | -2.0 | -12.8 | 29.2 | 5.9
COc1ccc(CN2CCN(Cc3ccc(C(F)(F)F)cc3)CC2)cc1 | -0.7 | -4.2 | 1.0 | 18.2 | -7.6 | -7.8
Cn1cc(S(=O)(=O)N2CCN(c3ccccc3F)CC2)c(=O)n(C)c1=O | 0.2 | 8.8 | -0.3 | -7.7 | 6.4 | 53.3*
COc1ccc(-c2[nH]n(-c3ccc([N+](=O)[O-])cc3)c(=O)c2C=NCc2ccc(F)cc2)cc1 | 6.8 | 3.0 | -0.4 | 0.4 | 80.7* | -1.6
Cn1c(=O)c(C(=O)c2ccccc2)nc2ccccc21 | 2.8 | -6.2 | 0.2 | 5.1 | 0.2 | 51.9*
Cn1c(=O)c(/C=C/c2ccccc2)nc2ccccc21 | -26.9 | -4.7 | -0.7 | 18.0 | 2.7 | 16.5
COC(=O)CSc1nc2cc(C)ccc2cc1C#N | 4.9 | -6.5 | -0.4 | 1.3 | 260.4* | 7.6
CCc1nn(CCCC(=O)N2CCN(c3ccc(OC)cc3)CC2)c(=O)c2cc3occc3n12 | -7.5 | 6.2 | 0.7 | 5.0 | 11.9 | 56.8*
Cc1cc(-c2n[nH]c(=S)n2N=Cc2ccc(O)cc2)n[nH]1 | 6.2 | 6.2 | . | . | . | .
COC(=O)c1ccccc1NS(=O)(=O)c1ccc2c(c1)oc(=O)n2C | 9.7 | 7.9 | -0.3 | -5.7 | 5.8 | 51.7*
CC(C)CC(NC(N)=O)C(=O)Nc1ccc(Cl)c(Cl)c1 (centres undefined) | 3.0 | 1.1 | -0.2 | 0.9 | 10.3 | 51.2*
C=CCSc1nsc(NC(=O)Nc2ccc(F)cc2)n1 | -2.6 | 37.0* | -0.7 | -3.7 | -3.8 | 17.8
CCn1nc(-c2cccs2)nc2c(=O)n(C)c(=O)nc1-2 | . | . | i | -6.6 | -2.4 | 90.0*
CC1CCCC(C)N1C(=O)c1ccc(CS(=O)(=O)c2ccccc2)cc1 (centres undefined) | -8.8 | -8.1 | i | 1.0 | 3.6 | 53.4*
CCn1c(SCC(=O)NCC(=O)Nc2ccc(F)cc2)nnc1-c1cccs1 | -9.3 | -1.7 | 24.8* | 2.2 | 4.5 | 29.9
COc1ccc(/C=C2/N=C(SCC(=O)Nc3cc(C)on3)N(c3ccccc3)C2=O)cc1 | -6.6 | -0.5 | -0.2 | 4.1 | 70.2* | 4.1
CC(O)(c1cccc(F)c1)c1nc(/C=C/c2ccccc2)cs1 (centres undefined) | 16.7 | 5.3 | -0.4 | -7.4 | . | .
Nc1nonc1C(=O)NCCNCc1c(OCc2ccccc2F)ccc2ccccc12 | -8.4 | -16.4 | -0.2 | 0.6 | 58.5* | 14.6
COC(CNC(=O)c1cccnc1)OC | 6.9 | 3.4 | -0.3 | -11.6 | 2.6 | 15.8
N#CCC[C@H]1CC[C@]2(CCCN(c3ccccc3)C2)O1 | 1.7 | 4.7 | . | . | . | .
C#CCNC(=O)C[C@H]1C(=O)N(CCCOC)C2=CCCCC[C@]21C(=O)OC | 12.7 | 3.7 | . | . | . | .
